Holding throughout (assay): protein-binding microarray (PBM); PBM: ~300 nM protein, 6 mM HEPES pH 7.8, 80 mM KCl, 0.5 mM EDTA, 0.5 mM EGTA, 6% glycerol, 35 ng/ul poly-dIdC, 1% milk, 1 h, room temperature; Ap Aiptasia and Nv Nematostella (sea anemones) / Co Capsaspora / Aq Amphimedon (sponge) / Dm Drosophila / Hu human; RHD is the Rel homology domain; high values mean tight binding
Details in all cases: dsDNA, one strand shown

One assay addresses T1, GST-Ap-NF-kB RHD (Exaiptasia pallida (Aiptasia), UniProt A0A913YAJ5 2-422).
T1 sequence: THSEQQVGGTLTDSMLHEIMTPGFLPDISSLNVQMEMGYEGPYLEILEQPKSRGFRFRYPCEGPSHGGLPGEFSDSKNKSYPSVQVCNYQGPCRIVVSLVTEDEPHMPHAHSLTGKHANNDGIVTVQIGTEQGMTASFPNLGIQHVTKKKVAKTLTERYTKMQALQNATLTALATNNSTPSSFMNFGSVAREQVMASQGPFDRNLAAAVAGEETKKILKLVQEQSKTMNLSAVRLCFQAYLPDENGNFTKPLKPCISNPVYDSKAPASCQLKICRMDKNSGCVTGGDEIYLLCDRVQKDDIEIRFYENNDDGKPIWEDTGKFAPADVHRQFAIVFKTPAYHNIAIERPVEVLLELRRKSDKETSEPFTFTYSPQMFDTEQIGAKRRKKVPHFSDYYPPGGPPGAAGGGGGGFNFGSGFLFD

Assay [1] addresses T2, GST-Nv-NF-kB (Cys allele) (Nematostella vectensis, UniProt E5G601 2-411).
T2 sequence: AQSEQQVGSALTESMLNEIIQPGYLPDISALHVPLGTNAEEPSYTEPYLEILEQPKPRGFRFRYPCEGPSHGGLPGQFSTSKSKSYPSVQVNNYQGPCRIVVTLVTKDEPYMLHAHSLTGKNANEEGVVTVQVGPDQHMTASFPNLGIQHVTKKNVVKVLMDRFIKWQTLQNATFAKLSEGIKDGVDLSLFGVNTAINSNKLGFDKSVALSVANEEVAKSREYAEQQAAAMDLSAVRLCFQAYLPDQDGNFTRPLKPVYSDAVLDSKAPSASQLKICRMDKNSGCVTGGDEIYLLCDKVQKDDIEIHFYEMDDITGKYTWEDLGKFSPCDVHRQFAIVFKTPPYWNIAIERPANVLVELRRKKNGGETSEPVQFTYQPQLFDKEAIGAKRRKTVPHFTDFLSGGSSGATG

Assay [2] has as its target T3, GST-Nv-NF-kB (Ser allele) (Nematostella vectensis, UniProt A7UNT2 2-411).
T3 sequence: T2 sequence with Q21R, C66S, S207N, E215Q, V217A, E225K, A268E, D399E

The target of another assay is T4, GST-Co-NF-kB (Capsaspora owczarzaki, UniProt F1ARL5 200-546).
T4 sequence: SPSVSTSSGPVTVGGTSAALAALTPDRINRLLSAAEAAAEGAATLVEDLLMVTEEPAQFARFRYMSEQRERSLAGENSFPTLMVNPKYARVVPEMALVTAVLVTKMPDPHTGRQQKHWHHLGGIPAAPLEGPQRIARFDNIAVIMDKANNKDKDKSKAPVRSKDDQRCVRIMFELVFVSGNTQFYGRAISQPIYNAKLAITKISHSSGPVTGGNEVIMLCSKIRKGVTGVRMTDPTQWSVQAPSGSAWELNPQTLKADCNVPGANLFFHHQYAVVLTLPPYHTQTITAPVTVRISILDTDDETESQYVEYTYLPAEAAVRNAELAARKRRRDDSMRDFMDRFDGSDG

A further assay concerns the target T5, GST-Dm-Relish (Drosophila melanogaster, UniProt Q94527 99-473).
T5 sequence: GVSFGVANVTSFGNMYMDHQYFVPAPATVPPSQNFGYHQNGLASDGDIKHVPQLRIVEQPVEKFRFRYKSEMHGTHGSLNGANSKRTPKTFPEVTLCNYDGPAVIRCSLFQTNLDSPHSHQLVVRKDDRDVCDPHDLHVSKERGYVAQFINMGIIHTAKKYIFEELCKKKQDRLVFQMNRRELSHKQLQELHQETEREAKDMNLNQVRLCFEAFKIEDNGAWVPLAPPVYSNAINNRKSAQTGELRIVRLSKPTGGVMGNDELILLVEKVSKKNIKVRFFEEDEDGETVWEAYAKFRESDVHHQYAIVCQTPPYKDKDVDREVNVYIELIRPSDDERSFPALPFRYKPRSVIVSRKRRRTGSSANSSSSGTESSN

The next assay has as its target T6, GST-Aq-NF-kB (Amphimedon queenslandica, UniProt A9Y5G7 2-389).
T6 sequence: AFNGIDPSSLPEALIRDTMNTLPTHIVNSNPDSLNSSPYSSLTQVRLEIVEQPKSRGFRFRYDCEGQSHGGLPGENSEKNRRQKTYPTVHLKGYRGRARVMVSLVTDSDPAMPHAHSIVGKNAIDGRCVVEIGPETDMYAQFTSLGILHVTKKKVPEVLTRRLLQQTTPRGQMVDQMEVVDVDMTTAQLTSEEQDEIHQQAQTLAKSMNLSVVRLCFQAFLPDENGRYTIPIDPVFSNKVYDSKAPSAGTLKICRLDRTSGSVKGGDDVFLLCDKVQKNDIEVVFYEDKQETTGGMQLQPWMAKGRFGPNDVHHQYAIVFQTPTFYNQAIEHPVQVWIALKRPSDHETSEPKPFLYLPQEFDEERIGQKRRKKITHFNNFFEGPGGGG

A further assay concerns the target GST-Hu-p50 (Homo sapiens, UniProt P19838 7-356).

Residue numbers refer to the chain shown, from its start.

Chain of GST-Hu-p50 (P19838 7-356): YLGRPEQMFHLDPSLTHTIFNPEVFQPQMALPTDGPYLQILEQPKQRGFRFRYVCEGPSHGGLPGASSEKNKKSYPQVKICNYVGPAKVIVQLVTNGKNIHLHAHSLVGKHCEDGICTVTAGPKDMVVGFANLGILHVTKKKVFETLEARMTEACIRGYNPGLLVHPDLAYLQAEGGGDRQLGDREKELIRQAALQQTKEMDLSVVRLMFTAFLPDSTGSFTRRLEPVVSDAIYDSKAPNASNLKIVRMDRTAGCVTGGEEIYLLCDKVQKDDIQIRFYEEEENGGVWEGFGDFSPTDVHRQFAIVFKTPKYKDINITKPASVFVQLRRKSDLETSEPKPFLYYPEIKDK

Take “CCGATTAACATCAGATATTCCCATGATGTTAATCGGGTCTTGATTCGCTTGACGCTGCTG”: the binding signal with GST-Ap-NF-kB RHD came out at 3.86 z-score; in assay [1], 3.21 z-score; in assay [2], 3.17 z-score; in the assay with GST-Co-NF-kB it was 2.8 z-score; with GST-Dm-Relish it was 1.78 z-score; with GST-Aq-NF-kB it was 2.67 z-score. For the same sequence, the binding signal with GST-Hu-p50 was determined as 1.97 z-score.
Regarding “CCGATTAACATCAGGGGATTCACTGATGTTAATCGGGTCTTGATTCGCTTGACGCTGCTG”, the binding signal with GST-Ap-NF-kB RHD was found to be 7.47 z-score; in assay [1], 7.31 z-score; in assay [2], 7.91 z-score; in the assay with GST-Co-NF-kB it was 3.35 z-score; with GST-Dm-Relish it was 10.3 z-score; in the assay with GST-Aq-NF-kB, 6.42 z-score. In the assay with GST-Hu-p50, this sequence came in with a binding signal of 6.59 z-score.
In the case of “CCGATTAACATCAGGGGACATTATGATGTTAATCGGGTCTTGATTCGCTTGACGCTGCTG”, the binding signal is 5.74 z-score with GST-Ap-NF-kB RHD; 5.19 z-score in assay [1]; 5.89 z-score in assay [2]; 4.2 z-score in the assay with GST-Co-NF-kB; 3.51 z-score in the assay with GST-Dm-Relish; 4.62 z-score with GST-Aq-NF-kB. Also, the binding signal in the assay with GST-Hu-p50 came to 4.63 z-score.
For “CCGATTAACATCAGGGGATTGCATGATGTTAATCGGGTCTTGATTCGCTTGACGCTGCTG”, the binding signal in the assay with GST-Ap-NF-kB RHD was determined as 5.77 z-score; in assay [1], 5.89 z-score; in assay [2], 6.93 z-score; with GST-Co-NF-kB, 2.38 z-score; with GST-Dm-Relish, 4.62 z-score; with GST-Aq-NF-kB, 4.23 z-score. This sequence displayed a binding signal in the assay with GST-Hu-p50 of 5.31 z-score.
On to “CCGATTAACATCAGGCATTCCCCTGATGTTAATCGGGTCTTGATTCGCTTGACGCTGCTG”, for which the binding signal is 6.9 z-score in the assay with GST-Ap-NF-kB RHD; 8.51 z-score in assay [1]; 7.12 z-score in assay [2]; 3.19 z-score with GST-Co-NF-kB; 7.67 z-score with GST-Dm-Relish; 7.93 z-score in the assay with GST-Aq-NF-kB. The sequence further showed a binding signal with GST-Hu-p50 of 5.74 z-score.
For “CCGATTAACATCAGGGGAACTACTGATGTTAATCGGGTCTTGATTCGCTTGACGCTGCTG”, the binding signal with GST-Ap-NF-kB RHD came out at 6.92 z-score; in assay [1], 6.99 z-score; in assay [2] it was 7.41 z-score; in the assay with GST-Co-NF-kB, 5.65 z-score; in the assay with GST-Dm-Relish it was 9.35 z-score; in the assay with GST-Aq-NF-kB it was 6.91 z-score. In addition, the binding signal with GST-Hu-p50 is 5.5 z-score.
In the case of “CCGATTAACATCACAGAAATCCCTGATGTTAATCGGGTCTTGATTCGCTTGACGCTGCTG”, the binding signal in the assay with GST-Ap-NF-kB RHD came to 4.33 z-score; in assay [1], 3.88 z-score; in assay [2] it was 3.79 z-score; in the assay with GST-Co-NF-kB it was 1.43 z-score; with GST-Dm-Relish it was 5.77 z-score; with GST-Aq-NF-kB, 3.9 z-score. In addition, the binding signal with GST-Hu-p50 was 3.37 z-score.
For the sequence “CCGATTAACATCAAAGCTTCCCCTGATGTTAATCGGGTCTTGATTCGCTTGACGCTGCTG”, the binding signal was 5.17 z-score with GST-Ap-NF-kB RHD; 6.28 z-score in assay [1]; 7.74 z-score in assay [2]; 7.56 z-score with GST-Co-NF-kB; 3.8 z-score in the assay with GST-Dm-Relish; 4.64 z-score with GST-Aq-NF-kB. The sequence further had a binding signal with GST-Hu-p50 of 5.4 z-score.
Consider “CCGATTAACATCACGGGGTTTCCTGATGTTAATCGGGTCTTGATTCGCTTGACGCTGCTG”, for which the binding signal with GST-Ap-NF-kB RHD turned out to be 6.06 z-score; in assay [1], 4.79 z-score; in assay [2] it was 2.69 z-score; with GST-Co-NF-kB, 2.61 z-score; with GST-Dm-Relish it was 7.75 z-score; with GST-Aq-NF-kB it was 5.93 z-score. In the assay with GST-Hu-p50, this sequence registered a binding signal of 4.42 z-score.
On to “CCGATTAACATCAAATTTTCCCCTGATGTTAATCGGGTCTTGATTCGCTTGACGCTGCTG”, for which the binding signal in the assay with GST-Ap-NF-kB RHD was found to be 7.95 z-score; in assay [1], 9.83 z-score; in assay [2] it was 12.2 z-score; with GST-Co-NF-kB it was 11.6 z-score; with GST-Dm-Relish, 5.18 z-score; with GST-Aq-NF-kB, 7.36 z-score. The same sequence gave a binding signal with GST-Hu-p50 of 6.86 z-score.
In the case of “CCGATTAACATCAGGGGTTCCCATGATGTTAATCGGGTCTTGATTCGCTTGACGCTGCTG”, the binding signal in the assay with GST-Ap-NF-kB RHD was determined as 4.04 z-score; in assay [1], 2.36 z-score; in assay [2], 1.37 z-score; with GST-Co-NF-kB, 1.64 z-score; in the assay with GST-Dm-Relish, 10 z-score; with GST-Aq-NF-kB, 4.49 z-score. The sequence further gave a binding signal with GST-Hu-p50 of 2.64 z-score.
